As a reminder, the AC50 is the concentration at which the activity in the assay is half-maximal.

Data on 40 compounds can be found in PubChem BioAssay (EPA / NIEHS).

Activity calls are given as the source filed them. How the source made its calls: active means hit-call score of the fitted dose curve at least 0.9, where 1 is the maximum; inactive means score below 0.9.

Read-out in the experiment: Monocyte Chemoattractant Protein-1 (MCP1), CCL2 (gene 6347)
The experiment can be described thus: BSK_3C_MCP1: BioMAP Diversity Plus: 3C Assay for Monocyte Chemoattractant Protein-1 (MCP1) Biomarker Activity (AID 2283017). As to conditions: primary human endothelial cells (HUVEC); actives raise or lower the signal. As for the experimental part:
BSK_3C is a cell-based, multiplexed-readout assay that uses umbilical vein endothelium, a human vascular primary cell, with measurements taken at 24 hours after chemical dosing in a 96-well plate.BSK_3C_MCP1 is an assay component measured in the BSK_3C assay. It measures MCP-1 antibody related to regulation of gene expression using ELISA technology.Data from the assay component BSK_3C_MCP1 was analyzed into 1 assay endpoint. This assay endpoint, BSK_3C_MCP1, was analyzed with bidirectional fitting relative to DMSO as the negative control and baseline of activity. Using a type of binding reporter, gain or loss-of-signal activity can be used to understand changes in the signaling as they relate to the gene CCL2. Furthermore, this assay endpoint can be referred to as a primary readout, because this assay has produced multiple assay endpoints where this one serves a signaling function. To generalize the intended target to other relatable targets, this assay endpoint is annotated to the cytokine intended target family, where the subfamily is chemotactic factor.
The levels of cell surface (or secreted, indicated by the prefix "s") biomarker endpoints were measured by ELISA. Overt cytotoxicity to cells in confluent adherent cultures (all systems other than the BT system) was assessed by measuring total protein levels using sulforhodamine B (SRB) staining in parallel cultures at the time of biomarker measurements, indicated as SRB endpoints. For proliferation assays for adherent cell types, individual cell types are cultured at sub-confluence and relative cell numbers quantified by SRB staining at time points optimized for each system (48 h: 3C and CASM3C systems; 72 h: BT and HDF3CGF systems; 96 h: SAg system). SRB was performed by staining cells with 0.1% SRB after fixation with 10% TCA and reading wells at 560 nm.Viability and proliferation of PBMC (T cells) was quantified by Alamar Blue reduction for the SAg and BT systems. For PBMC viability (referred to as PBMC Cytotoxicity within the assay endpoint names), cells were plated (75,000/well in a 96-well plate) and then chemical samples added for 1 h before addition of activators, SEB and TSST-1 (20 ng/mL final concentration each). Cells were incubated for 90 h. Then, Alamar Blue (20 uL/well) (Invitrogen, Cat DAL1100) was added for 6 h, and the plates were read with a fluorescence microplate reader at 546/580 nm (excitation/emission). For PBMC proliferation, cells were plated and activated as above but incubated for only 16 h prior to addition of Alamar Blue. Plates were read after 6 h.
Consider `O=c1oc2ccccc2c(O)c1C(CC(O)c1ccc(-c2ccc(Br)cc2)cc1)c1ccccc1` (stereo not given), for which the concentration at half-maximal activity (AC50) was 10.5 µM (active). As for `COCC(=O)N(c1c(C)cccc1C)[C@H](C)C(=O)OC`, the outcome was inactive.

On to `O=C1C=CC(=O)c2ccccc21`, for which the AC50 was 3.04 µM (active). On the same count and under the same terms, in the case of `Cc1ccccc1OP(=O)(Oc1ccccc1C)Oc1ccccc1C` it was 10.2 µM (active). Take `CC(C)(C)c1cc([N+](=O)[O-])cc(C(C)(C)C)c1O`: the result was inactive.

With `CCCCOC(=O)COC(=O)c1ccccc1C(=O)OCCCC`, the result was inactive. Consider `Cc1ccc(OP(=O)(Oc2ccc(C)cc2C)Oc2ccc(C)cc2C)c(C)c1`, for which the AC50 is 20 µM (active). For the compound `CC(C)N(C(=O)CCl)c1ccccc1`, the AC50 is 20 µM (active). For `CCN(CC)C(=O)C(Cl)=C(C)OP(=O)(OC)OC`, the result was inactive.

As for `O=C(N[C@H]1CN2CCC1CC2)c1ccc2c(c1)OCCO2`, the outcome was inactive. For `Nc1c(Oc2ccccc2)cc(O)c2c1C(=O)c1ccccc1C2=O`, the result was inactive. For `CCOP(=O)(OCC)SCCSCC`, the outcome was inactive. On the same count and under the same terms, in the case of `COc1ccccc1N` it was “inactive”. As to `Oc1ccc(Cc2ccc(O)cc2)cc1`, the outcome was inactive. The same measure, in the same setting: in the case of `CCCCCCCCCCCCN(C)C` it was “inactive”; in that of `O=[N+]([O-])c1cccc2ccccc12`, “inactive”; in that of `Cc1cccc(OP(=O)(Oc2cccc(C)c2)Oc2cccc(C)c2)c1`, “inactive”. On to `CC(C)O.CC(C)O.OCCN(CCO)CCO.OCCN(CCO)CCO.[Ti]`, for which the outcome was inactive.

For `Oc1cc(Cl)c(Cl)cc1Cl`, the AC50 was 33.3 µM (active). Consider `OC(Cc1ccccc1Cl)(Cn1[nH]cnc1=S)C1(Cl)CC1` (stereo not given), for which the result was inactive.

For `c1ccc(-c2cccc(-c3ccccc3)c2)cc1`, the AC50 is 12.4 µM (active).

As for `CC(C)=CC1C(C(=O)OCc2cccc(Oc3ccccc3)c2)C1(C)C` (stereo not given), the result was inactive. The same measure, in the same setting: in the case of `Oc1c(Cl)cc(Cl)cc1Cl` it was “inactive”. As for `Cc1cc(C(C)(C)c2ccc(O)c(C)c2)ccc1O`, the AC50 is 19.3 µM (active). In the case of `O=C(Cc1ccccc1)OCCc1ccccc1`, the result was inactive. For the compound `Clc1cccc(Cl)c1Cl`, the result was inactive. With `Cc1ccc2nc3sc(=O)sc3nc2c1`, the half-maximal activity concentration (AC50) is 7.34 µM (active).

For `CN(C)C(=S)S`, the result was inactive. Same read-out and setting: in the case of `OCCN(CCO)CCO` it was “inactive”; in that of `CCCCCCCCCCCCc1cccc(S(=O)(=O)O)c1`, “inactive”.

Take `[Cl][Sn]([c]1ccccc1)([c]1ccccc1)[c]1ccccc1`: the concentration at half-maximal activity (AC50) is 0.292 µM (active). For the compound `CC(C)(C)c1ccccc1O`, the outcome was inactive. With `CCOC(=O)C(SP(=S)(OC)OC)c1ccccc1` (stereo not given), the AC50 is 3.97 µM (active).

For `CC1(C)[C@H](C(=O)O[C@H](C#N)c2cccc(Oc3ccccc3)c2)[C@@H]1/C=C(\Cl)C(F)(F)F`, the result was inactive. `C#CCOC(=O)/C=C(C)/C=C/CC(C)CCCC(C)C` (stereo not given): the half-maximal activity concentration (AC50) is 36.8 µM (active). `Cc1cc(C)cc(C)c1`: the result was inactive. As for `CCCCN(CCCC)C(=S)[S-].CCCCN(CCCC)C(=S)[S-].[Ni+2]`, the outcome was inactive. For `Cc1cc(Cl)ccc1OC(C)C(=O)O` (stereo not given), the result was inactive. Same read-out and setting: in the case of `C=CC(Cl)CCl` (stereo not given) it was “inactive”; in that of `Nc1ccc(N)cc1`, “inactive”.
